Shown are actives, neighbours in structure and some others; about 3.6% of the full set was active somewhere.
Sfp PPTase inh: qHTS Assay for Inhibitors of Bacillus subtilis Sfp phosphopantetheinyl transferase (PPTase); Biochemical Sfp PPTase activity, qHTS; Potency, µM, for the others: largest response in the series, negative = inhibition, hits mostly inhibitors; 3.5% of 310,000 active; AID 1490, 2009;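 further: the enzyme is Sfp with the accession as filed and its product quenches rhodamine fluorescence; 0% = enzyme reaction without inhibitor and -100% = no enzyme wells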
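Sfp 15 nM + cpd, 15 min RT; start w/ rhodamine-CoA 5 uM, BHQ-2-YbbR 12.5 uM (final); 50 mM Hepes pH 7.6, 10 mM MgCl2, 0.01% NP-40, 0.01% BSA; read 525/598 nm at 0 and 30 min.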
Epigenetic reg: Quantitative High-Throughput Screen for Regulators of Epigenetic Control; murine LDR cells, GFP reporter derepression, 30 h; Potency, µM (doses to about 53.9 µM), inactives show top-dose GFP activation, actives largely listed as activators; 0.2% of 280,000 active; AID 1865, 2009; further: % of control where 0% means no effect; nearly all actives have a fitted effect of over 60% in size
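Murine LDR cells bearing a silenced CMV-driven GFP reporter were exposed to compound for 30 h at 37 C. After PBS washes, GFP-positive cells (20-120 um objects) counted by laser-scanning microplate cytometry.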
KDM4E inh: qHTS Assay for Inhibitors of Human Jumonji Domain Containing 2E (JMJD2E) | Lysine-specific demethylase 4E (Homo sapiens), B2RXH2 | JMJD2E catalytic domain, FDH-coupled NADH fluorescence (FDH is formaldehyde dehydrogenase) | Potency, µM (top dose mostly 57.1 µM), without a hit: top-dose activity change, negative = inhibition, usual class: inhibitors | 1.6% of 230,000 active | AID 2147, 2009; active means well fitted inhibition curve with a large enough effect, not every such curve was filed as active; inconclusive means small, poorly fitted or top-dose-only effect, or another doubt; inactive means no such curve, though single readings can be large or run the other way;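 further: 0% = wells with enzyme and -100% = buffer wells without enzyme; nearly all actives have a fitted effect of over 50% in size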
Target sequence (B2RXH2 1-337 limits assumed): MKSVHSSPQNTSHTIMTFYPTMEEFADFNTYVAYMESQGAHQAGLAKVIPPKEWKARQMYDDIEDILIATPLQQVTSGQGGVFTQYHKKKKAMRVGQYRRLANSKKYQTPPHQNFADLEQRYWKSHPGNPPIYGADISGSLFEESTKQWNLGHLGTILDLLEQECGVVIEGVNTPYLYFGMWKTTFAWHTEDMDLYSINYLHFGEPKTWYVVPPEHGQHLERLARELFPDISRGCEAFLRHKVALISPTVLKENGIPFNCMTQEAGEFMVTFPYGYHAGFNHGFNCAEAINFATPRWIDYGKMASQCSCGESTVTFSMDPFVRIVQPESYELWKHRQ
NPSR antagonist: qHTS Assay for Antagonists of the Neuropeptide S Receptor: cAMP Signal Transduction | 1% of 220,000 active | CHO-NPSR cells, cAMP TR-FRET, antagonist mode | AID 1461, 2008 | Potency, µM (top dose mostly 38.3 µM), without a hit: at the highest dose activity change, negative = inhibition, hits mostly inhibitors; further: on the % scale 0 is the no-effect control and ±100 the full control effect; nearly all actives have a fitted effect of over 50% in size
Target sequence (Q6W5P4 whole entry, looked up): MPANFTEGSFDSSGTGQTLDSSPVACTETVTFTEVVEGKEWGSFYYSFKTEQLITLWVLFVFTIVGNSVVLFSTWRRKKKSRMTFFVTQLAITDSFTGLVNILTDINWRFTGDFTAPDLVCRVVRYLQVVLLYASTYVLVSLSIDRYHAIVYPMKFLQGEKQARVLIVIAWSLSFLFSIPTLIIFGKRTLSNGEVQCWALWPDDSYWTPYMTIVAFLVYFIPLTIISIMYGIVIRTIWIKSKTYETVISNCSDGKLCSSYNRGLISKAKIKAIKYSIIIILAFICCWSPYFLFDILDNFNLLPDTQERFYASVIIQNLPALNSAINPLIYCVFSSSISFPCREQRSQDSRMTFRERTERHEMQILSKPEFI
GCN5L2 inh: qHTS Assay for Inhibitors of GCN5L2 | 0.21% of 390,000 active | AID 504327, 2011 | Histone acetyltransferase KAT2A (Homo sapiens), Q92830 | GCN5L2 HAT assay, ThioGlo1 CoA-SH fluorescence | Potency, µM (highest dose often 58.9 µM), for inactives: at the top dose activity change, negative = inhibition, most hits filed as inhibitors; further: on the % scale 0 is the no-effect control and ±100 the full control effect
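qHTS, 1536-well. 20nM enzyme, pH 7.5 HEPES/EDTA/Tween-20 buffer; 15 min compound preinc., RT. Start: 75uM H3(1-25), 70uM AcCoA, 50uM ThioGlo1. Read Ex340/Em540 at t=0 (autofluorescence flag) and t=20 min.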
IMPase Li cell: qHTS Assay for Identifying the Cell-Membrane Permeable IMPase Inhibitors: Potentiation with Lithium; CHO-M1 cells, IP1 TR-FRET (IP-One), carbachol + lithium; Potency, µM (top dose mostly 59.4 µM), for inactives: at the highest dose activity, negative = IMPase inhibition, usual class: inhibitors; 0.35% of 210,000 active; AID 1457, 2008;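 further: IP1 builds up when IMPase is blocked and the TR-FRET signal falls; plate controls were basal vehicle for no effect and high inhibitor control for full effect; nearly all actives have a fitted effect of over 50% in size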
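Readout is a homogeneous TR-FRET IP1 immunoassay (Ex 320, Em 665 and 620), where raised cytosolic IP1 lowers signal. Cells were CHO-M1 treated 30 min at 37C with test compounds plus a little lithium; AC50 values came from Hill-equation fitting.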
Starred values were filed as active, the others as inactive; u = inconclusive; x = not tested or not shown; ! = not confirmed by another sample; [ ] = another dose, or the depositor's remark. Unless noted, the call rests on the fitted dose curve; in most records, active means well fitted curve in the direction sought with a large enough effect; inconclusive means small, poorly fitted or top-dose-only effect, or another doubt; inactive means no such curve, though single readings can be large; an effect the other way counts as inactive or inconclusive. Potency means the concentration at half of the fitted maximal effect.

SMILES	Sfp PPTase inh	Epigenetic reg	KDM4E inh	NPSR antagonist	GCN5L2 inh	IMPase Li cell
CC1(C)SC2C(NC(=O)Cc3ccccc3)C(=O)N2C1C(=O)O (stereo unspecified)	27%	-1%	-15%	x	8%	5%
CCOc1ccc(N2CC(c3nc4ccccc4n3CCCOc3ccc(OC)cc3)CC2=O)cc1 (stereo unspecified)	x	-2%	x	x	-10%	x
CCCOc1ccc(/C=C2/C(=O)ON=C2C)cc1Cl	50µM*	x	x	x	-22%	x
Cc1ccc(Nc2c(-c3cccnc3)nc3ccc(Cl)cn23)cc1	x	2%	x	x	-5%	x
COc1cccc(Nc2ncc3nc(CCc4ccccc4)c(=O)n(Cc4cccs4)c3n2)c1	35%	x	x	x	-3%	u
COc1ccccc1NC(=O)CSc1nnc(CCC(=O)Nc2ccccc2F)n1C	-20%	2%	-4%	7%	35µM*	x
Cc1ccccc1OCc1n(CC(=O)OC2CC(C)CCC2C(C)C)c2ccccc2[n+]1C (stereo unspecified)	u	0%	-5%	u	-4%	21%
CC/C=C/[C@@H](c1ccccc1)[C@H](C)C(O)CC(=O)SC(C)(C)C (stereo partly specified)	11%	x	x	x	x	x
O=C(CCCN1C(=O)/C(=C\c2ccco2)SC1=S)Nc1ccc2ccccc2c1	u	u	-3%	-14%[46.1 µM]	24%	0%
Cc1ccc(C(=O)CC(=O)c2ccccc2C)c(O)c1	4%	x	x	x	-27%	x
O=C1NC(c2ccc(Br)cc2)Nc2sc3c(c21)CCC3 (stereo unspecified)	40µM*	-1%	-23%	-7%[46.1 µM]	-16%	-8%[38.3 µM]
Cn1nc(C(=O)Nc2c(-c3ccccc3)nc3sccn23)c2ccccc2c1=O	40µM*	1%	0%	-13%[46.1 µM]	22%	13%[38.3 µM]
O=c1c2ccccc2[nH]c(=S)n1CCCN1CCOCC1	-9%	-2%	2%	-8%[46.1 µM]	-3%	21%[38.3 µM]
Cc1cccc(C(=O)Nc2cccc(NC(=O)c3ccccc3)c2)c1	2%	x	x	x	-4%	x
CS(=O)(=O)N(CC(=O)NCc1ccco1)Cc1ccc(Cl)cc1	28µM*	-3%	-2%	-13%[46.1 µM]	-4%	37%[38.3 µM]
COC(=O)N1C(c2ccccc2)=Cc2ccccc2C1C1(C(=O)OC)CCCC1=O (stereo unspecified)	-2%	-1%	-16%	x	x	6%
O=C(COC(=O)C1CC(=O)N(Cc2ccco2)C1)c1ccc(OC(=O)c2ccccc2)cc1 (stereo unspecified)	32µM*	0%	0%	-13%[46.1 µM]	-20%	3%
COC(=O)[C@@H]1C[C@@]2(O)[C@H](O)[C@H](O)[C@H](O)C[C@H]2N1Cc1ccc(-c2ccccc2)cc1	6%	1%	8.9µM*!	18%	u	-6%
C[C@H]1[C@H](C)CC[C@]2(C(=O)O)CC[C@]3(C)C(=CCC4[C@@]5(C)C[C@@H](O)[C@H](O)[C@@](C)(CO)[C@@H]5CC[C@]43C)[C@H]12 (stereo partly specified)	39%	0%	2%	x	x	8%
Cc1cc(C)cc(NC(=O)C(=O)NCC(c2cccnc2)N2CCOCC2)c1 (stereo unspecified)	x	1%	x	x	-8%	x
C=CCCCCCCCCCCCc1ccco1	u	0%	-3%	x	u	-2%
Cc1nc(SCC(=O)c2cccs2)c2oc3ccccc3c2n1	79µM*	-2%	-16%	-21%[46.1 µM]	-3%	47%[38.3 µM]
CCOC(=O)NC(NC(=S)Nc1ccc(OC)cc1)C(Cl)(Cl)Cl (stereo unspecified)	12%	-3%	1%	7%	-1%	0%
Cc1cccc(N2C(=O)CC(Sc3ccccc3C(=O)O)C2=O)c1 (stereo unspecified)	56µM*	2%	3%	26%	39%	10%
O=C(NC(=S)Nn1cnnc1)c1ccccc1Cl	40µM*	1%	-2%	7%	-3%	-4%
SMILES	Sfp PPTase inh	Epigenetic reg	KDM4E inh	NPSR antagonist	GCN5L2 inh	IMPase Li cell
CCC(C)c1cc([N+](=O)[O-])cc([N+](=O)[O-])c1OC(=O)OC(C)C (stereo unspecified)	-12%	x	x	x	18%	x
O=C(O)CN1C(=O)/C(=C/c2ccc(SCc3ccccc3)o2)SC1=S	14µM*	-2%	u	17%	u	16%
Cc1ccccc1C1N(c2nccs2)C(=O)C2CCCN21 (stereo unspecified)	50µM*	0%	125%	11%	-1%	5%
O=c1c(-c2ccc(Cl)cc2)nc2cnc(N3CCNCC3)nc2n1Cc1ccc(F)cc1	45µM*	x	x	x	-27%	2%
Cc1ccc(C(=O)c2oc3ccccc3c2NC(=O)COc2ccc(C(C)C)cc2)cc1	x	0%	x	x	3%	x
c1ccc2c(CSCc3cccc4ccccc34)cccc2c1	x	x	x	x	x	15%
CCOC(=O)C1=C(C)OC(N)=C(C#N)C1c1c(C)nn(-c2ccccc2)c1Cl (stereo unspecified)	56µM*	0%	u	-16%[46.1 µM]	u	3%
O=C(CSc1nc2scc(-c3ccccc3)c2c(=O)[nH]1)NC1CCCCC1	-6%	0%	-10%	-12%	-7%	u
O=[N+]([O-])c1ccc(C=Nc2ccc(Cl)c([N+](=O)[O-])c2)s1	-5%	7%[10.1 µM]	14µM*	-25%	-10%	14%
C[C@H]1COC(=O)O1	32%	x	x	x	7%	x
O=C(NNc1c2ccccc2nc2ccccc12)c1ccccc1O	u	-1%	u	-29%	-8%	4%
O=C(O)c1cc(-c2ccc(/C=N/Nc3ccc([N+](=O)[O-])cn3)o2)ccc1Cl	45µM*	u	u	-26%	-23%	0%
